{"source": "the supplement of paper PMC10681739"}
{"target": "RUNX1 (UniProt Q01196)", "sequence (Q01196 whole entry)": "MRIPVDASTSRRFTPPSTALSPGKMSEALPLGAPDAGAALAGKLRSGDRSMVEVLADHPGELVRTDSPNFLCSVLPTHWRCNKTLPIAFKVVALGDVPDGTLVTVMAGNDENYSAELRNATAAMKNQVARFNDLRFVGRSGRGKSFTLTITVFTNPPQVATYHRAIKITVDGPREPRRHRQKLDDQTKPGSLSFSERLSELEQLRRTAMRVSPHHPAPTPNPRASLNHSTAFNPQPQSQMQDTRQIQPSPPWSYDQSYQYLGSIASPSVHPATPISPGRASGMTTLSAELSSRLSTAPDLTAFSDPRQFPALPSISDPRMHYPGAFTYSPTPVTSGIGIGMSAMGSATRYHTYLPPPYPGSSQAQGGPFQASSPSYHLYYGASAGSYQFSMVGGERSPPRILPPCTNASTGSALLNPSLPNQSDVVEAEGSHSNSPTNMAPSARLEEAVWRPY", "assay": "RUNX1 binding intensity (PBM fluorescence) in presence of ETS1, normalised to RUNX1-only experiment (arbitrary fluorescence units); higher = stronger binding", "details": "RUNX1 concentration 2 nM; ETS1 concentration 25 nM", "procedure": "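Cooperative gcPBM on 36-bp genomic probes with neighbouring ETS1 and RUNX1 sites. Recombinant human RUNX1 (2 nM) was incubated alone or with ETS1 (25 nM) and detected with anti-RUNX1 antibody plus Alexa488 secondary. Values are medians over 4 replicate spots; the RUNX1+ETS1 data were normalised to the RUNX1-only data. The probes sit in constant array flanks that are not printed.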"}
{"sequence": "CCCACCCAGGAAGCCGTCCTAACCACAACAGCCCTC", "RUNX1 binding intensity": 6790}
{"sequence": "GAGCCACCGGAAACGGAGCTGCGGCCGCGCCCCGCC", "RUNX1 binding intensity": 1650}
{"sequence": "CCACCCTCCGTCCGGCCGCGACCGCGAGGAGGAAGA", "RUNX1 binding intensity": 1130}
{"sequence": "TTATTTCCTCTTTTTTTTTTTTTTTTTGGTTTTGCT", "RUNX1 binding intensity": 4230}
{"sequence": "CCTCGGTTCGGAAACGGCGAAAGCAAACCGCAAGGA", "RUNX1 binding intensity": 3120}
{"sequence": "GAGGGTTGCTGGGGGGAAGTGTGGTAAATCTTTTCC", "RUNX1 binding intensity": 930}
{"sequence": "GACCACTTCCTTTCTGTGTTTTGTGGTTTCACAACT", "RUNX1 binding intensity": 9060}
{"sequence": "GCCACCTCTTCCTGTGTTGCAAACCACAGGTCCACC", "RUNX1 binding intensity": 5050}
{"sequence": "GACCAGGCGAGAGGATGTGGGTATGAGGGAGGAGCT", "RUNX1 binding intensity": 1090}
{"sequence": "TTTTCTTTCCTAGGAAGTGGTTGCTGGGTTCTGAGG", "RUNX1 binding intensity": 872}
{"sequence": "AGTGTCCGCCGCTTCCTGGTTGCGGGTCAGCGCCCA", "RUNX1 binding intensity": 2690}
{"sequence": "AGCTAAACCCAGTTCCGGTGCTGTGGGGAGCTCAGA", "RUNX1 binding intensity": 1990}
{"sequence": "GGTCAGGTGGGCGTTTCCTGTGGGCGTCTCCAACTC", "RUNX1 binding intensity": 1240}
{"sequence": "CCGGCAGGAAGTTAGCATGGGCGGACCACACGGGGG", "RUNX1 binding intensity": 1590}
{"sequence": "CCCCTCAGCTTCCGGGTGCTGCGGCCGCGGCCGAGA", "RUNX1 binding intensity": 1980}
{"sequence": "GAGTGACTGCTAACGGATGTGTGGTTTCTTTAGTTT", "RUNX1 binding intensity": 1470}
{"sequence": "TGTCTCATTTCCTGTAGGTAACAGGCACCACAATAG", "RUNX1 binding intensity": 1780}
{"sequence": "CATGGGACCCGGAAGTGTGTGGTAAAGCGCCGGGGC", "RUNX1 binding intensity": 2350}
{"sequence": "TACATAGGCGGAAGTGGCCTGCGGGCGCCGGAGTTG", "RUNX1 binding intensity": 1710}
